Common to all, as to assay: cell proliferation relative to vehicle (% of vehicle); higher = less growth inhibition
Holding throughout (conditions): 72 h

For experiment [1], the system named is U2932 TK216-resistant clone 2. A digest of the protocol:
(§1)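 A library of 348 targeted inhibitors was screened against the ABC-DLBCL cell line U2932, using parental cells and two clones made resistant to an ETS-targeting agent through repeated exposure over almost a year. The cells were cultured at 37°C and 5% CO2 in medium containing 10% FBS and treated at 500 nM or 50 nM for 72 h, after which MTT was added for 4 h, stopped with 25% SDS, and absorbance was read on a Cytation 3. Proliferation is given as the percentage of proliferating cells relative to the vehicle, DMSO.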

In experiment [2] the test system is U2932 TK216-resistant clone 3. A digest of the protocol: as §1
Experiment [3] relates to U2932 parental. The procedure, abridged:
as §1

For the compound `C/C(=C\C(=O)Nc1ccccc1C(=O)O)c1ccc2ccccc2c1`, the cell proliferation in experiment [1] (50 nM) was 82.5; in experiment [1] (500 nM), 98.2; in experiment [2] (50 nM), 109; in experiment [2] (500 nM), 100; in experiment [3] (50 nM), 97.4; in experiment [3] (500 nM), 102.

As for `CCCCCCCCCCCC1=C(O)C(=O)C=C(O)C1=O` [Embelin], the cell proliferation amounted to 90.5 in experiment [1] (50 nM); 98.8 in experiment [1] (500 nM); 103 in experiment [2] (50 nM); 103 in experiment [2] (500 nM); 100 in experiment [3] (50 nM); 89.7 in experiment [3] (500 nM).

Consider `O=C(O)c1ccc(O)c2ncccc12`, for which the cell proliferation in experiment [1] (50 nM) was 104; in experiment [1] (500 nM), 107; in experiment [2] (50 nM) it was 101; in experiment [2] (500 nM), 99.2; in experiment [3] (50 nM), 106; in experiment [3] (500 nM), 105.

On to `Oc1ccc(Nc2nc(-c3ccc(Cl)cc3)cs2)cc1`, for which the cell proliferation in experiment [1] (50 nM) came out at 109; in experiment [1] (500 nM), 94.9; in experiment [2] (50 nM), 111; in experiment [2] (500 nM) it was 103; in experiment [3] (50 nM), 97; in experiment [3] (500 nM), 95.5.

As to `CO[C@H]1C[C@@H]2CC[C@@H](C)[C@@](O)(O2)C(=O)C(=O)N2CCCC[C@H]2C(=O)O[C@H]([C@H](C)C[C@@H]2CC[C@@H](O)[C@H](OC)C2)CC(=O)[C@H](C)/C=C(\C)[C@@H](O)[C@@H](OC)C(=O)[C@H](C)C[C@H](C)/C=C/C=C/C=C/1C` [Rapamycin (Sirolimus)], the cell proliferation is 62.4 in experiment [1] (50 nM); 62.1 in experiment [1] (500 nM); 60.3 in experiment [2] (50 nM); 59.4 in experiment [2] (500 nM); 58.2 in experiment [3] (50 nM); 58.9 in experiment [3] (500 nM).

As to `CCCc1ccc(OCC(=O)N(Cc2nc(-c3cccnc3)no2)C(C)C)cc1`, the cell proliferation in experiment [1] (50 nM) was 107; in experiment [1] (500 nM), 102; in experiment [2] (50 nM), 103; in experiment [2] (500 nM), 101; in experiment [3] (50 nM), 85.2; in experiment [3] (500 nM) it was 97.7.

Turning to `Oc1cccc(-c2nc(N3CCOCC3)c3oc4ncccc4c3n2)c1`, the cell proliferation in experiment [1] (50 nM) stood at 97.4; in experiment [1] (500 nM), 45.4; in experiment [2] (50 nM) it was 94.2; in experiment [2] (500 nM), 46.3; in experiment [3] (50 nM), 92.1; in experiment [3] (500 nM), 48.

Turning to `COc1cc(-c2cc(-c3ccc(N4CCNCC4)cc3)cnc2C)cc(OC)c1OC`, the cell proliferation in experiment [1] (50 nM) stood at 99.7; in experiment [1] (500 nM), 88.1; in experiment [2] (50 nM), 107; in experiment [2] (500 nM), 88.5; in experiment [3] (50 nM), 104; in experiment [3] (500 nM), 96.6.

With `Cc1cc(N2CCOCC2)cc2[nH]c(-c3c(NC[C@@H](O)c4cccc(Cl)c4)cc[nH]c3=O)nc12`, the cell proliferation in experiment [1] (50 nM) is 110; in experiment [1] (500 nM), 96; in experiment [2] (50 nM), 100; in experiment [2] (500 nM), 92.8; in experiment [3] (50 nM), 102; in experiment [3] (500 nM) it was 100.

In the case of `NC1(c2ccc(-c3nc4ccn5c(=O)[nH]nc5c4cc3-c3ccccc3)cc2)CCC1`, the cell proliferation came to 101 in experiment [1] (50 nM); 70.1 in experiment [1] (500 nM); 97.5 in experiment [2] (50 nM); 74.9 in experiment [2] (500 nM); 96.8 in experiment [3] (50 nM); 68.4 in experiment [3] (500 nM).

As to `CNCc1ccc(-c2[nH]c3cc(F)cc4c3c2CCNC4=O)cc1`, the cell proliferation in experiment [1] (50 nM) was determined as 101; in experiment [1] (500 nM) it was 94.9; in experiment [2] (50 nM), 99.8; in experiment [2] (500 nM), 108; in experiment [3] (50 nM), 96.6; in experiment [3] (500 nM) it was 93.4.

On to `Nc1ncn([C@@H]2O[C@H](CO)[C@@H](O)[C@H]2O)c(=O)n1` [Azacitidine], for which the cell proliferation in experiment [1] (50 nM) is 103; in experiment [1] (500 nM), 96.5; in experiment [2] (50 nM) it was 103; in experiment [2] (500 nM), 97.2; in experiment [3] (50 nM), 99.9; in experiment [3] (500 nM), 91.8.

`O=C(NCCCNc1nc(Nc2cccc(NC(=O)N3CCCC3)c2)ncc1I)c1cccs1`: the cell proliferation in experiment [1] (50 nM) is 98.5; in experiment [1] (500 nM), 98.8; in experiment [2] (50 nM) it was 99.5; in experiment [2] (500 nM) it was 95.7; in experiment [3] (50 nM) it was 97.2; in experiment [3] (500 nM), 92.1.

Take `Nc1ccn([C@@H]2O[C@H](CO)[C@@H](O)[C@@H]2O)c(=O)n1` [Cytarabine]: the cell proliferation is 93.7 in experiment [1] (50 nM); 24 in experiment [1] (500 nM); 93.6 in experiment [2] (50 nM); 65.8 in experiment [2] (500 nM); 88.9 in experiment [3] (50 nM); 36 in experiment [3] (500 nM).

With `Cn1cc(C2=C(c3ccc(Cl)cc3Cl)C(=O)NC2=O)c2ccccc21`, the cell proliferation in experiment [1] (50 nM) was found to be 105; in experiment [1] (500 nM), 96.2; in experiment [2] (50 nM), 105; in experiment [2] (500 nM), 108; in experiment [3] (50 nM), 97.8; in experiment [3] (500 nM), 100.

Take `Nc1ccc(C(=O)Nc2cccc(-c3nc(N4CCOCC4)c4oc5ncccc5c4n3)c2)cn1`: the cell proliferation stood at 98.7 in experiment [1] (50 nM); 104 in experiment [1] (500 nM); 102 in experiment [2] (50 nM); 104 in experiment [2] (500 nM); 102 in experiment [3] (50 nM); 103 in experiment [3] (500 nM).

In the case of `COc1ccc(-c2ccc3c(N4CCOC[C@@H]4C)nc(N4CCOC[C@@H]4C)nc3n2)cc1CO`, the cell proliferation in experiment [1] (50 nM) is 72.7; in experiment [1] (500 nM), 34.8; in experiment [2] (50 nM), 75.1; in experiment [2] (500 nM), 40.2; in experiment [3] (50 nM), 63.8; in experiment [3] (500 nM) it was 35.1.

Turning to `O=C1NC(=O)C(c2ccccc2[N+](=O)[O-])=C1Nc1ccc(O)c(Cl)c1`, the cell proliferation in experiment [1] (50 nM) came to 111; in experiment [1] (500 nM) it was 113; in experiment [2] (50 nM), 110; in experiment [2] (500 nM), 105; in experiment [3] (50 nM), 108; in experiment [3] (500 nM), 101.

For `Cc1ccc([C@@H]2O[C@H](CO)[C@@H](O)[C@H](O)[C@H]2O)cc1Cc1ccc(-c2ccc(F)cc2)s1` [Canagliflozin], the cell proliferation in experiment [1] (50 nM) was 93.3; in experiment [1] (500 nM), 102; in experiment [2] (50 nM) it was 104; in experiment [2] (500 nM), 104; in experiment [3] (50 nM), 91.9; in experiment [3] (500 nM), 87.9.

As for `CCCS(=O)(=O)Nc1ccc(F)c(C(=O)c2c[nH]c3ncc(-c4ccc(Cl)cc4)cc23)c1F` [Vemurafenib (PLX4032, RG7204)], the cell proliferation in experiment [1] (50 nM) stood at 106; in experiment [1] (500 nM), 110; in experiment [2] (50 nM), 101; in experiment [2] (500 nM), 108; in experiment [3] (50 nM), 101; in experiment [3] (500 nM), 100.

Consider `C[C@H](Nc1ncnc2nc[nH]c12)c1cc2cccc(Cl)c2c(=O)n1-c1ccccc1`, for which the cell proliferation in experiment [1] (50 nM) turned out to be 103; in experiment [1] (500 nM), 92.2; in experiment [2] (50 nM), 95.6; in experiment [2] (500 nM), 94.3; in experiment [3] (50 nM), 106; in experiment [3] (500 nM), 108.

Regarding `COc1cc2c(Oc3ccc(NC(=O)C4(C(=O)Nc5ccc(F)cc5)CC4)cc3F)ccnc2cc1OCCCN1CCOCC1`, the cell proliferation in experiment [1] (50 nM) came to 101; in experiment [1] (500 nM), 69.7; in experiment [2] (50 nM), 98.3; in experiment [2] (500 nM) it was 66; in experiment [3] (50 nM), 92.7; in experiment [3] (500 nM), 58.9.

Take `COc1nc(OCc2cccc(-c3ccccc3)c2C)ccc1CNCCNC(C)=O` [PD-1/PD-L1 inhibitor 2]: the cell proliferation was found to be 95.9 in experiment [1] (50 nM); 89 in experiment [1] (500 nM); 94.4 in experiment [2] (50 nM); 82.7 in experiment [2] (500 nM); 104 in experiment [3] (50 nM); 91.5 in experiment [3] (500 nM).
